# Measured values published in the antibiotic and cytotoxicity screens of Wong et al. (2023).
# In all, about 39,000 compounds went through this assay and about 1,500 (3.8%) were called active. Many of the other results were omitted from the sample, so actives are more common in it than they were.
# Tested on: HSkMC (human skeletal muscle cells)
# Experiment: cytotoxicity call (relative viability < 0.9)
# Conditions: 10 µM
row,Compound,cytotoxicity call
1,Cc1noc(C)c1NC(=O)Nc1ccc2c(c1)C(=O)N([C@@H](C)CO)C[C@@H](C)[C@H](CN(C)Cc1ccccc1)OCCCC[C@@H](C)O2,inactive
2,C[C@@H]1CN([C@H](C)CO)C(=O)c2cccc(NC(=O)NC3CCCCC3)c2O[C@@H]1CN(C)C(=O)Nc1ccc(C(F)(F)F)cc1,inactive
3,C=CCOC(=O)[C@@H]1[C@H]2C(=O)O[C@H](c3ccccc3)[C@H](c3ccccc3)N2[C@H](c2ccccc2OCCO)[C@@]12C(=O)Nc1ccc(I)cc12,inactive
4,Cn1cnc(S(=O)(=O)N2C[C@H](O)COC[C@@H]3O[C@H](CC(=O)NCc4cc(F)cc(F)c4)CC[C@H]32)c1,inactive
5,COc1ccc(S(=O)(=O)Nc2ccc3c(c2)C(=O)N([C@H](C)CO)C[C@H](C)[C@H](CN(C)S(=O)(=O)c2ccc(Cl)cc2)OCCCC[C@H](C)O3)cc1,inactive
6,C[C@@H]1CCCCO[C@H](CN(C)Cc2ccc(Cl)c(Cl)c2)[C@H](C)CN([C@@H](C)CO)C(=O)c2cc(NS(C)(=O)=O)ccc2O1,inactive
7,C[C@H](CO)N1C[C@H](C)[C@@H](CN(C)C(=O)Nc2ccccc2)OCCCC[C@H](C)Oc2ccc(NC(=O)Cc3ccccc3)cc2C1=O,inactive
8,C[C@H]1CN([C@@H](C)CO)C(=O)c2cc(NS(=O)(=O)c3ccccc3)ccc2O[C@@H]1CN(C)Cc1ccc(Oc2ccccc2)cc1,inactive
9,Nc1ncnc2c1c(-c1ccc(Cl)cc1)nn2-c1cccc(-c2cnnn2Cc2cccc(-c3ccccc3)c2)c1,active
10,O=C(C[C@@H]1CC=CCC[C@@H](Cc2ccc(F)cc2)C(=O)OC[C@H](Cc2c[nH]c3ccccc23)NC1=O)N[C@@H](CO)Cc1ccccc1,inactive
11,CO[C@H](CN(C)C(=O)c1ccc2c(c1)OCO2)[C@H](C)CN([C@H](C)CO)S(=O)(=O)c1ccc(C)cc1,inactive
12,COc1ccc([Si](C)(C)[C@@H]2[C@@H](CC(=O)N3Cc4ccccc4C[C@H]3CO)O[C@]3(C(=O)N(C)c4c(Br)cc(C)cc43)[C@H]2C)cc1,active
13,C[C@@H]1CCCCO[C@@H](CN(C)Cc2ccc3c(c2)OCO3)[C@@H](C)CN([C@H](C)CO)C(=O)c2cc(NC(=O)Nc3cccc4ccccc34)ccc2O1,inactive
14,O=C(NO)c1cn(CC(=O)N2CCC3(CC2)C(=O)NCN3c2ccccc2)nn1,inactive
15,C[C@H]1CN([C@@H](C)CO)C(=O)c2cc(NC(=O)Cc3cn(C)c4ccccc34)ccc2O[C@H]1CN(C)Cc1ccc(-c2ccccc2)cc1,inactive
16,Cc1ccc2oc(=O)cc(Cl)c2c1,inactive
17,C[C@H]1CN([C@@H](C)CO)C(=O)c2cc(C#CCN(C)C)cnc2O[C@@H]1CN(C)C(=O)Nc1ccccc1F,inactive
18,Cc1cc(O)c(C(C)C)cc1Cl,inactive
19,CCOc1cc2ncc(C#N)c(Nc3ccc(OCc4ccccn4)c(Cl)c3)c2cc1NC(=O)/C=C/CN(C)C,active
20,CC(=O)N1[C@@H](CO)[C@H](c2ccccc2)[C@@H]1CNC(=O)CN1CCOCC1,inactive

row,Compound,cytotoxicity call
1,Cc1ccc(S(=O)(=O)N(C)C[C@@H]2Oc3c(NC(=O)c4ccncc4)cccc3C(=O)N([C@H](C)CO)C[C@@H]2C)cc1,inactive
2,COc1ccc2c3c([nH]c2c1)[C@H](CO)N(C[C@]13CCN(CC1)C(=O)c1cnccn1)C(=O)c1cnccn1,inactive
3,C[C@@H]1CCCCO[C@H](CN(C)C(=O)NC2CCCCC2)[C@H](C)CN([C@H](C)CO)C(=O)c2cc(NC(=O)Nc3ccc(C(F)(F)F)cc3)ccc2O1,active
4,O=C(N[C@H](NC(=S)Nc1ccc(F)c([N+](=O)[O-])c1)C(Cl)(Cl)Cl)C(c1ccccc1)c1ccccc1,active
5,O=C(N[C@H]1CCN(C(=O)c2cc(C(F)(F)F)cc(C(F)(F)F)c2)[C@H](Cc2ccc(Cl)cc2)C1)c1ccnc2ccccc12,active
6,C[C@@H]1CCCCO[C@H](CN(C)C(=O)Nc2cccc3ccccc23)[C@@H](C)CN([C@H](C)CO)C(=O)c2cc(NC(=O)Nc3ccc(C(F)(F)F)cc3)ccc2O1,inactive
7,C[C@@H]1CN([C@@H](C)CO)C(=O)c2cccc(NC(=O)Nc3ccc(C(F)(F)F)cc3)c2O[C@@H]1CN(C)Cc1ccccc1,inactive
8,C[C@@H]1CN([C@@H](C)CO)C(=O)c2cccc(NC(=O)NC3CCCCC3)c2O[C@H]1CN(C)Cc1ccc(C(F)(F)F)cc1,inactive
9,Cc1noc(C)c1NC(=O)Nc1ccc2c(c1)C(=O)N([C@H](C)CO)C[C@H](C)[C@H](CN(C)S(=O)(=O)c1cccs1)OCCCC[C@H](C)O2,inactive
10,C[C@H]1CN([C@@H](C)CO)C(=O)Cc2cc(NC(=O)Nc3ccc(F)cc3)ccc2O[C@@H]1CN(C)Cc1ccc(Cl)c(Cl)c1,active
11,COCCCNC(=O)[C@@]1(Sc2ccc(C)cc2)CC(=O)N(Cc2ccccc2C(F)(F)F)[C@@H]1c1ccc(CO)cc1,inactive
12,CN(C)C(=O)c1ccc(-c2cccc(-c3nc(C(=O)NCc4ccccc4)cc4c3[C@@H](CCO)N([S@@](=O)C(C)(C)C)C4)c2)cc1,active
13,C[C@H](CO)N1C[C@H](C)[C@@H](CN(C)Cc2ccc(C(F)(F)F)cc2)Oc2ccc(NC(=O)Nc3ccc(F)cc3)cc2C1=O,active
14,O=C(C[C@H]1CC[C@H]2[C@@H](COC[C@@H](O)CN2C(=O)Nc2cccc(F)c2)O1)NCc1ccccc1Cl,inactive
15,C[C@H](CO)N1C[C@H](C)[C@H](CN(C)Cc2ccc(Oc3ccccc3)cc2)Oc2ccc(NS(=O)(=O)c3ccccc3)cc2CC1=O,inactive
16,C[C@@H]1CN([C@@H](C)CO)C(=O)c2cc(NC(=O)NC3CCCCC3)ccc2O[C@@H](C)CCCCO[C@H]1CN(C)C(=O)CCC(F)(F)F,inactive
17,C[C@H](CO)N1C[C@H](C)[C@@H](CN(C)S(C)(=O)=O)Oc2ccc(NC(=O)Nc3ccccc3)cc2CC1=O,inactive
18,C[C@@H]1CN([C@@H](C)CO)C(=O)c2cc(NC(=O)Nc3ccc4c(c3)OCO4)ccc2O[C@@H]1CN(C)Cc1ccc(C(F)(F)F)cc1,inactive
19,C[C@H](CO)N1C[C@H](C)[C@H](CN(C)CC2CCCCC2)Oc2ccc(NC(=O)Nc3cccc4ccccc34)cc2CC1=O,inactive
20,Cc1ccc(S(=O)(=O)Nc2cccc3c2O[C@@H](CN(C)S(=O)(=O)c2cccs2)[C@@H](C)CN([C@H](C)CO)C3=O)cc1,inactive
